This note sets out measurements from PubChem BioAssay AID1626 (SRMLSC, 2009).

What is called inhibition is the relative decrease from the control value, in per cent.

SMILES strings stand for the structures. The campaign covered roughly 220,000 compounds. About 2,000 (0.91%) were called active. About 2% were inconclusive and are not listed. Cut-off read from the data, not from the text of the source: inconclusive = inhibition above about 80% without an active follow-up result; inactive = below that; test concentration not stated here. The list is a sample of the results. Potency and affinity values are given separately.

This experiment in a line: M. tuberculosis H37Rv growth inhibitors, H37Rv strain (AID 1626).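 Note: bacteria incubated seven days before Alamar blue readout; 0% = bacteria only wells and 100% = bacteria with antibiotic wells.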 Conditions: active compounds read high, concentration not given here.
On to `COc1ccc(/C=N/NC(=O)CC2N=C(Cc3ccccc3)NNC2=O)cc1OC` (configuration not stated), for which the inhibition was -1.24% (inactive).
Under `O=C(Oc1c(Cl)cc(Cl)c2ccccc12)N1CCCCC1` stands 11.7% (inactive).
With `NC(=O)CCC(NC(=O)c1ccc(Cl)cc1)C(=O)O` (configuration not stated), the inhibition was 2.33% (inactive).
As for `COc1ccc(NC(=O)CCN2C(=O)[C@@H]3[C@H](C2=O)[C@H]2C=C[C@@H]3C2)cc1`, the figure is -1.56% (inactive); as for `O=C(Nc1ccc(-c2nc3ccccc3o2)cc1)c1ccc(N2C(=O)C3C4C=CC(C4)C3C2=O)cc1` (configuration not stated), 3.15% (inactive); as for `CC(=O)Nc1cccc(-c2nc3ccccc3c(=O)o2)c1`, 9.37% (inactive).
As for `COc1ccc(-c2nc3ccccc3c(=O)o2)cc1`, the figure is 11.6% (inactive); as for `CCCC(=O)Nc1cccc(-c2nc3ccccc3o2)c1`, 5.23% (inactive); as for `O=C1C2C3C=CC(C3)C2C(=O)N1c1ccc(-c2nc3ccccc3o2)cc1` (configuration not stated), 0.58% (inactive).
On to `CC(C)(C)C(=O)Nc1cccc(-c2nc3ccccc3c(=O)o2)c1`, for which the inhibition is 70.7% (inactive).
Under `COc1ccc(C2C(Oc3ccccc3)C(=O)N2c2ccc(C)c(C)c2)cc1OC` (configuration not stated) stands 4.9% (inactive); under `Fc1ccc(CNC(=S)NC2CCCC2)cc1`, 2.21% (inactive); under `CCc1cc(C(=O)OC)c(NC(=O)CC2SC(N)=NC2=O)s1` (configuration not stated), 3.51% (inactive).
As for `CC(=O)N1CCN(c2ccc(N=Cc3c(O)n(-c4ccc(Cl)cc4)c(=O)[nH]c3=O)cc2)CC1`, the figure is -7.57% (inactive); as for `COc1ccccc1CCc1nnc(CCC(=O)NC(C)Cc2cccc(C)n2)o1` (configuration not stated), -7.73% (inactive).
Under `COc1ccc(/C=C2\SC(=N)N(c3ccc(F)cc3)C2=O)cc1OC` stands -3.05% (inactive); under `CCOc1cc(/C=C2\SC(=N)N(c3nonc3N)C2=O)ccc1OCC(N)=O`, 4% (inactive).
Take `CCOc1cc(/C=C2\SC(=N)N(c3nonc3N)C2=O)ccc1OCCN1CCOCC1`: the inhibition is 4.53% (inactive).
As for `COc1cc(/C=C2\SC(=N)N(c3ccc(F)cc3)C2=O)ccc1O`, the inhibition is 7.97% (inactive).
Under `CCN1C(c2ccccc2)=C(c2ccccc2)S/C1=C\C=C1/SC(=S)N(C)C1=O` stands 3.07% (inactive).
Consider `Cc1cccnc1-n1c(CN2C(=O)c3ccccc3C2=O)nc2ccccc2c1=O`, for which the inhibition is -3.32% (inactive).
In the case of `CCOC(=O)c1c(CSC(=N)N)n(-c2ccccc2)c2cc(Br)c(OC(C)=O)cc12`, the inhibition is -0.53% (inactive).
Take `CCOC(=O)c1c(CSC(=N)N)n(C)c2cc(Br)c(OC(C)=O)cc12`: the inhibition is 1.34% (inactive).
Turning to `O=C(CN=C1NS(=O)(=O)c2ccccc21)OCC(=O)c1cc(F)ccc1F`, the inhibition is -7.99% (inactive).
With `c1csc(Cc2nn3c(-c4ccncc4)nnc3s2)c1`, the inhibition was -11.8% (inactive).
As for `c1ccc(-c2nnc3sc(Cc4cccs4)nn23)cc1`, the figure is 15.9% (inactive); as for `Clc1ccccc1-c1nnc2sc(CCc3ccccc3)nn12`, 5.64% (inactive).
As for `c1coc(-c2nnc3sc(Cc4cccs4)nn23)c1`, the figure is -0.74% (inactive); as for `C1CCC(c2nn3c(-c4n[nH]c5c4CCC5)nnc3s2)CC1`, 9.35% (inactive); as for `c1ccc(CCc2nn3c(-c4ccncc4)nnc3s2)cc1`, -0.85% (inactive).
As for `c1ccc(OCc2nn3c(-c4ccccn4)nnc3s2)cc1`, the figure is -10.6% (inactive); as for `c1ccc(OCc2nn3c(-c4ccncc4)nnc3s2)cc1`, -8.19% (inactive).
As to `O=C(OCc1nc2ccccc2s1)c1cnccn1`, the inhibition was -4.85% (inactive).
Regarding `O=C(c1ccc(=O)[nH]n1)N1CCc2ccccc2C1`, the inhibition was 5.26% (inactive).
With `COC(=O)CCSCC(=O)Nc1nnc(C)s1`, the inhibition was -2.82% (inactive).
As for `CCN(CC)C(=O)CSc1nnc(-c2ccc(F)cc2)n1N`, the figure is 3.27% (inactive).
For `CC(=O)Oc1ccc(C(=O)Nc2cccc(C(=O)c3cccc(NC(=O)c4ccc(OC(C)=O)cc4)c3)c2)cc1`, the inhibition was 74.4% (inactive).
As for `COC1=CC(=O)CC(C)C12Oc1cc(OC)cc(OC)c1C2=O` (configuration not stated), the figure is -7.12% (inactive); as for `COCCNC(=O)/C(C#N)=C\c1ccc(CNS(=O)(=O)c2ccccc2)o1`, -0.59% (inactive); as for `O=C1c2ccccc2C(O)(c2ncc[nH]2)N1CCc1ccccc1` (configuration not stated), -2.48% (inactive).
In the case of `COc1ccccc1Nc1nc(NCc2ccco2)c2ccccc2n1`, the inhibition was 83.7% (inactive).
With `OCCNc1nc(N2CCN(Cc3ccccc3)CC2)nc2ccccc12`, the inhibition is -8.82% (inactive).
On to `c1ccc(CNc2nc(NCc3ccco3)nc(N3CCOCC3)n2)cc1`, for which the inhibition was 10.6% (inactive).
As for `OCCN1CCN(c2nc(NCc3ccco3)c3ccccc3n2)CC1`, the figure is -2.39% (inactive); as for `c1ccc2c(NCC3CCCO3)nc(N3CCCCC3)nc2c1` (configuration not stated), 1.41% (inactive); as for `Clc1nc(NCc2ccco2)nc(N2CCCCC2)n1`, 5.51% (inactive).
As for `CCOCCCNC(=O)c1cc2c(=O)n3cccc(C)c3nc2n1C`, the figure is 1.27% (inactive); as for `c1ccc(-c2ncc3c(ccc4ccccc43)n2)cc1`, 4.61% (inactive); as for `CCOc1ncccc1C(=O)Nc1ccccc1C(=O)NCc1ccc2c(c1)OCO2`, -0.12% (inactive).
For the compound `Cc1ccccc1Nc1nc(N)nc(CSc2nnc(C)n2C)n1`, the inhibition is 3.87% (inactive).
Under `CCn1c2ccccc2c2cc(C3N=C(N)Nc4nc5ccccc5n43)ccc21` (configuration not stated) stands -6.84% (inactive); under `NC1=NC(c2ccc(Cl)cc2)n2c(nc3ccccc32)N1` (configuration not stated), 4.44% (inactive).
In the case of `Cc1ccc(C2N=C(N)Nc3nc4ccccc4n32)cc1` (configuration not stated), the inhibition is -6.16% (inactive).
With `NC1=NC(c2ccccc2Cl)n2c(nc3ccccc32)N1` (configuration not stated), the inhibition is 7.21% (inactive).
For `Cc1cccc(C2N=C(N)Nc3nc4ccccc4n32)c1` (configuration not stated), the inhibition was -9.29% (inactive).
In the case of `CCOC(=O)C1=C(C)Nc2nc3ccccc3n2C1c1ccccc1` (configuration not stated), the inhibition is -9.7% (inactive).
As for `O=C1C2C3CCC(C3NCc3ccccc3)C2C(=O)N1Cc1ccccc1` (configuration not stated), the figure is -0.18% (inactive); as for `OC(CSc1ccc(F)cc1)CN1CCN(c2ccccc2)CC1` (configuration not stated), 2.78% (inactive).
Under `Cc1nc(-c2nc(-c3c(C(=O)NNC(=O)Nc4ccccc4)noc3C)cs2)cs1` stands 1.03% (inactive); under `Cc1nc(NC(=O)c2cc(-n3cnnc3)ccc2Cl)ccc1Br`, 0.92% (inactive); under `COc1ccc(CC(=O)OCC(=O)NC(=O)NC23CC4CC(CC(C4)C2)C3)cc1`, 0.65% (inactive).
`O=C(COC(=O)c1ccc(-c2ccc([N+](=O)[O-])cc2)o1)NC(=O)NC1CCCCC1`: the inhibition was 31% (inactive).
As for `O=C(NC12CC3CC(CC(C3)C1)C2)c1ccccc1`, the figure is 2.5% (inactive); as for `O=C(NC12CC3CC(CC(C3)C1)C2)c1ccc(=O)oc1`, -2.56% (inactive).
Under `CCN(Cc1cc2ccc(C)cc2[nH]c1=O)C(=O)c1cccnc1` stands 3.56% (inactive).
As for `COCCSc1nnc(NS(=O)(=O)c2ccc(C)cc2)s1`, the figure is -4.12% (inactive); as for `O=C(CSc1nnc(-c2ccco2)n1Cc1ccccc1)OC1CCCCC1`, -11.8% (inactive); as for `N/C(=N\OC(=O)/C=C/c1ccccc1)c1ccc(Cl)cc1`, 1.43% (inactive).
Regarding `COC(=O)c1cc(C#N)c(N2CCOCC2)nc1C`, the inhibition is -9.18% (inactive).
Under `O=C(O)c1cc(Cl)ccc1-c1ccc(/C=C/c2cc(C(F)(F)F)[nH]c(=O)n2)o1` stands -1.69% (inactive); under `O=C(O)c1ccccc1-c1ccc(/C=C/c2cc(C(F)(F)F)[nH]c(=O)n2)o1`, -2.38% (inactive); under `Cc1ccc(S(=O)(=O)Nc2cc(C(C(=O)OC(C)C)C(=O)C(F)(F)F)c(O)c3ccccc23)c(C)c1` (configuration not stated), -10.5% (inactive).
As for `CCc1nc(N)c(C#N)c(-c2ccc(OC)c(OC)c2)c1C`, the figure is -2.13% (inactive).
Turning to `COc1ccc(CNC(=O)/C=C/c2ccc(OCCCF)cc2)cc1`, the inhibition is 11.3% (inactive).
For `O=C(/C=C/c1ccc(OCCCF)cc1)Nc1ccnc(-c2cccnc2)n1`, the inhibition was -6.59% (inactive).
Under `CC(=O)Nc1ccc2nc(SCC(=O)N3CCOCC3)sc2c1` stands 5.08% (inactive).
As for `O=C(Nc1ccc2nc(SCc3ccc(Cl)cc3)sc2c1)c1ccccc1C(=O)N1CCOCC1`, the figure is 4.76% (inactive); as for `CCCn1c(=O)c(C(=O)NCc2ccc(OC)c(OC)c2)c(O)c2ccccc21`, -0.33% (inactive).
As for `COc1ccc(-c2nc(NC(=O)c3nc4nccc(C)n4n3)sc2C)cc1`, the figure is -7.46% (inactive).
Take `Cc1ccc(-c2nc(NC(=O)c3cc(C(C)(C)C)nn3C)sc2C)cc1Cl`: the inhibition was 78.4% (inactive).
Under `C1CN(CC2CCN(c3nc4nonc4nc3N3CCSCC3)CC2)CCO1` stands -0.53% (inactive); under `CCCCc1ccc(NC(=O)N[C@@H](C)C(=O)O)cc1`, 0.78% (inactive).
Consider `CCCCc1ccc(NC(=O)CC(C)(C)C)cc1`, for which the inhibition was 5.76% (inactive).
With `CCCCc1ccc(NC(=O)CC(C)=O)cc1`, the inhibition was 77.5% (inactive).
As for `CCCCc1ccc(NC(=O)OC)cc1`, the figure is 58% (inactive); as for `CCN(CC)C(=O)C1=C(C)Nc2ncnn2C1c1cccnc1` (configuration not stated), -0.97% (inactive); as for `Cc1nn2c(-c3ccccc3)ccnc2c1-c1ccccc1`, -0.56% (inactive).
In the case of `OCC1OC(n2nnc3ccccc32)C(O)C(O)C1O` (configuration not stated), the inhibition is -9.39% (inactive).
For `Cc1cc(NC(=O)CCl)on1`, the inhibition is 0.735% (inactive).
Under `Cc1cc(NC(=O)CCl)no1` stands 65% (inactive); under `CSc1nc(=O)n2cc(C)ccc2n1`, 0.11% (inactive).
As for `CCOC(=O)C(NC(C)=O)(Nc1ccc(S(=O)(=O)Nc2cc(C)nc(C)n2)cc1)C(F)(F)F` (configuration not stated), the figure is -6.92% (inactive); as for `Cc1ccc(NC(=O)c2ccc(CSc3ccccn3)cc2)cc1`, 14.1% (inactive); as for `O=C(Nc1ccccc1)c1ccc(CSc2ncccn2)cc1`, 3.69% (inactive).
Regarding `CCOC(=O)C(=CNc1ccc(Oc2cncc(Cl)c2)nc1)C(=O)OCC`, the inhibition was 2.61% (inactive).
Under `Cc1onc(-c2ccccc2Cl)c1C(=O)Nc1ccc(-n2nncc2-c2ccco2)cc1` stands 68% (inactive).
As for `O=C(Nc1ccc(-n2nncc2-c2ccco2)cc1)c1ccc(F)cc1`, the inhibition was 0.33% (inactive).
